High-throughput results deposited in PubChem BioAssay by several laboratories.
This is one part of a sample in which hits are shown more often than they occur.
GIRK2 activator = activators of NPY4-receptor-primed GIRK2 channels, summary, cell-based, HEK293, thallium flux; G protein-activated inward rectifier potassium channel 2 (Homo sapiens), P48051; HEK293 GIRK2/NPY4 cells, thallium flux fluorescence; activation (% efficacy), % for hits at 75 µM; 34,000 tested, under 10 active;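 active = primary screen hit, no activity in plain HEK293 cells, and in GIRK2-only cells above 5% efficacy rising with concentration; inactive = the rest, including fluorescent compounds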;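 also: efficacy is normalized control-subtracted fluorescence 15 s after thallium addition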
Target sequence (P48051 whole entry, looked up): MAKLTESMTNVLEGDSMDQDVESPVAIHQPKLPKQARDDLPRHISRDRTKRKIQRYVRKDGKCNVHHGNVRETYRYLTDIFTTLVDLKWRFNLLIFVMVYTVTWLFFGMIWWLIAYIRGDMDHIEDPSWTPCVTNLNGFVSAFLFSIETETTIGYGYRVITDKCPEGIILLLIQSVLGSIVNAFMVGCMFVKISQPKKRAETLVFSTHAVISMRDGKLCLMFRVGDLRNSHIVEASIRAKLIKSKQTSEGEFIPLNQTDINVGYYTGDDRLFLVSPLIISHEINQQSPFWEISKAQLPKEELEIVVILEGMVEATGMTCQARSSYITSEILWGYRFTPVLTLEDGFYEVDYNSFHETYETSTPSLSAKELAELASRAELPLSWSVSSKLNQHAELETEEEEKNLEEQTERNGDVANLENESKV
GluA2 TARP mod = modulators of GluA2-stargazin AMPA receptor complexes, primary screen, cell-based, membrane potential dye; HEK293 GluA2+stargazin, membrane potential dye (FDSS), glutamate EC50; hits were called plate by plate, in both directions; calls only at 30 µM; 40,000 tested, 3.5% active;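 active = any of four per-well response measures lying three or more SD from its plate-wide compound average, in either direction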
Calls only; – = inactive; · = not tested or not shown; + = active, no number.

SMILES	GIRK2 activator	GluA2 TARP mod
COc1ccc(CNC(=O)CSc2nc(-c3ccccc3)[nH]c2S(=O)(=O)c2ccccc2)cc1	–	–
COc1ccccc1C(=O)N(CCc1cccs1)c1nc2ccc(S(C)(=O)=O)cc2s1	–	+
CN(C)c1ccc(-c2oc3ccccc3c(=O)c2O)cc1	·	+
COc1ccc(Cl)cc1S(=O)(=O)Nc1ccc2c(c1)N(C(=O)C(C)(C)C)CC2	–	+
COc1cc(OC)c(NC(=O)Cn2nc3c(cc2=O)CCCC3)cc1Cl	–	+
Cc1cc(C)cc(OCC(O)CN2CCN(Cc3ccc4c(c3)OCO4)CC2)c1 (stereo unspecified)	·	–
CC(=O)Nc1ccc(NC(=O)Cc2cc(-c3ccc(C)cc3)on2)cc1	–	–
Cc1ccc(S(=O)(=O)CCCC(=O)Nc2sc3c(c2C(N)=O)CCCC3)cc1	–	–
COc1ccc(-c2csc(CN3CCN(C(=O)c4ccc(=O)[nH]c4)CC3)n2)cc1	–	–
COc1ccc(-c2nnc3ccc(OCCNC(=O)Nc4cccs4)nn23)cc1OC	–	+
COCCNC(=O)C(=O)Nc1ccc2c(c1)OCCO2	–	–
O=C(NCCc1ccccc1)C(=O)NCC1CCN(c2ccccn2)CC1	–	–
CS(=O)(=O)N1CCC(Cn2c(C(F)(F)F)nc3ccccc32)CC1	–	–
COc1cccc(-c2cc3ccc(OC(C)=O)cc3oc2=O)c1	–	–
O=C(CSc1nc(=O)n(CCCO)c2c1CCC2)Nc1ccc(F)c([N+](=O)[O-])c1	–	–
O=C(COc1ccccc1)N(Cc1ccncc1)c1nc2ccc(Cl)cc2s1	–	–
CC(C(=O)N1CCN(c2cccc(Cl)c2)CC1)c1ccc([N+](=O)[O-])cc1 (stereo unspecified)	·	+
Cn1c(=O)c2cc(C(=O)Nc3cccc(S(N)(=O)=O)c3)sc2n(C)c1=O	–	+
COc1ccc(-c2cc(=O)n(CC(=O)N3CCN(Cc4ccccc4)CC3)cn2)cc1	–	·
COc1ccc(-n2c(C)c(C)n3c4c(=O)n(CC(C)C)c(=O)n(C)c4nc23)c(OC)c1	·	–
CCC(=O)Nc1sc2c(c1-c1nc3ccccc3s1)CCN(C)C2	·	–
CCNS(=O)(=O)CCCOc1ccc(F)cc1	–	–
O=C(NCCc1cccs1)c1nnn(-c2ccccc2Cl)c1-c1ccncc1	–	+
CC(O)(CNC(=O)c1ccc(S(=O)(=O)N2CCCC2)cc1)C1CC1 (stereo unspecified)	–	–
Cc1c(Cl)cccc1S(=O)(=O)N1CCC(Cn2c(C)nc3ccccc32)CC1	–	+
SMILES	GIRK2 activator	GluA2 TARP mod
CC(=O)C(C)n1c(-c2ccccc2)cn2c3c(=O)n(C)c(=O)n(C)c3nc12 (stereo unspecified)	–	–
O=C(Nc1cccc(C(F)(F)F)c1)C1CC(=O)N(c2ccc(F)cc2)C1 (stereo unspecified)	·	+
Cc1ccc(NC(=O)Cn2cnc(-c3cccs3)cc2=O)cc1F	–	–
CCOc1cc(C)ccc1S(=O)(=O)N1CCCCC1	·	–
O=c1nc(SCc2cccc(Cl)c2)c2c(n1CC1CCCO1)CCCC2 (stereo unspecified)	–	+
COc1cc(NS(=O)(=O)c2ccc(F)cc2)ccc1N1CCCCC1=O	–	–
CCn1c(-n2nc(C)cc2C)nc2c1c(=O)n(CCOC)c(=O)n2C	·	–
CC(C)(C)n1nc2c(c1-n1cccc1)CN(C(=O)c1cc3ccccc3oc1=O)C2	–	+
CC(=O)Nc1ccc(Nc2c3c(nc4c(-c5ccccc5)c(C)nn24)CCC3)cc1	–	–
Cc1c(Cl)cccc1NC(=O)Cc1csc(Nc2ccc(S(C)(=O)=O)cc2)n1	·	–
Cc1ccc(CNC(=O)Cn2cnc(C(C)C)cc2=O)cc1	–	+
O=C(/C=C/c1ccc2c(c1)OCO2)Nc1ccc2c(c1)CN(C(=O)C1CC1)CC2	–	–
CC(C)(C)n1nc2c(c1-n1cccc1)CN(C(=O)Cn1c(=O)oc3ccccc31)C2	–	–
Cc1cc(C)c(S(=O)(=O)Nc2ccc3c(c2)N(S(=O)(=O)c2ccccc2)CCC3)cc1C	·	–
Cc1csc(-c2cc3ccc(OC(=O)CCCCl)cc3oc2=O)n1	·	+
O=C(COc1ccccc1)NCCOc1ccc2nnc(-c3cccc(F)c3)n2n1	·	–
COc1ccccc1NC(=O)CSc1ncnc2c1nnn2C	–	–
Cc1ccc(-c2cc(C(F)F)n3ncc(C(=O)n4c(C)nc5ccccc54)c3n2)cc1	·	–
CN(C)CCCNC(=O)C(=O)Nc1ccc2c(c1)OCCO2	–	–
COc1cccc(NC(=O)N2CCN(Cc3ccsc3)CC2)c1OC	–	–
O=C(CSc1nc(-c2ccccc2)[nH]c1S(=O)(=O)c1ccccc1)NC1CCCC1	–	–
COc1ccc(-c2nnc(NC(=O)c3cc4ccccc4cc3OC)o2)cc1	·	–
COc1ccc(CCNS(=O)(=O)c2ccc(Oc3ccccc3OC)cc2)cc1OC	–	–
CN(C1CCCC1)S(=O)(=O)c1ccc(C(=O)Nc2ncnc3sccc23)cc1	·	–
COC(=O)c1scc(-c2ccccc2)c1S(=O)(=O)N1CCN(c2ncccn2)CC1	·	–
SMILES	GIRK2 activator	GluA2 TARP mod
O=C(Nc1cccc([N+](=O)[O-])c1)c1ccc(=O)n(Cc2ccccc2F)c1	–	+
CCCOC(=O)c1cc2cc(Br)cc(OC)c2oc1=O	–	+
CN(C1CCCC1)S(=O)(=O)c1ccc(C(=O)Nc2nc3ccccc3s2)cc1	·	–
COc1ccc(NC(=O)NCC(O)Cc2ccccc2)cc1OC (stereo unspecified)	–	–
CCOc1cc(C)ccc1S(=O)(=O)N1CC(C)CC(C)C1 (stereo unspecified)	·	+
CCOc1ccccc1NC(=O)Cn1nc(-c2ccc(CC)cc2)ccc1=O	–	–
O=C(Nc1ccc2ncsc2c1)c1cccc([N+](=O)[O-])c1	–	+
CCOC(=O)Nc1nc(CC(=O)N2CCN(c3ccc(F)cc3)CC2)cs1	–	·
CC(C)(C)NC(=O)NCC1CCN(S(C)(=O)=O)CC1	–	–
COc1ccc(C(=O)Nc2cc3c4c(c2)CCN4C(=O)CC3)cc1	–	+
COc1cc(C)c(Cl)cc1S(=O)(=O)NC(C)(C)C	·	–
COC(=O)C(C)n1c(C)c(C)n2c3c(=O)n(C)c(=O)n(C)c3nc12 (stereo unspecified)	–	+
CN(C)C(CNC(=O)C(=O)Nc1ccon1)c1ccc(F)cc1 (stereo unspecified)	–	–
O=C(Cc1ccc(F)cc1)NCC(c1ccc(F)cc1)N1CCOCC1 (stereo unspecified)	·	–
COc1cc(Cl)c(C)cc1NC(=O)Cn1nc2c(cc1=O)CCCC2	–	–
O=C(NCCOc1ccc(F)cc1)C(=O)Nc1ccon1	–	·
COc1ccc(S(=O)(=O)Nc2nc(C(=O)Nc3ccc4c(c3)OCCO4)cs2)cc1	–	–
O=C(/C=C/c1ccc2c(c1)OCO2)Nc1ccc2c(c1)N(C(=O)C1CC1)CC2	–	+
O=C(CCCCCn1c(=S)[nH]c2ccccc2c1=O)NCCC1=CCCCC1	–	–
COc1ccc(OC)c(S(=O)(=O)Nc2ccc(-c3cn4ccccc4n3)cc2)c1	·	–
COc1cccc2sc(NC(=O)c3ccc(S(=O)(=O)C(C)C)cc3)nc12	–	+
O=C(CSc1nc(=O)n(CCO)c2c1CCC2)Nc1ccc(F)c([N+](=O)[O-])c1	–	+
